# Screens: PubChem BioAssay, National Center for Advancing Translational Sciences (NCATS)
# Pf growth 48h: Primary qHTS for delayed death inhibitors of the malarial parasite plastid, 48 hour incubation. 5.9% of 310,000 active. Potency, µM (doses to about 28.7 µM), for the others: top-dose activity change, negative = inhibition, usual class: inhibitors. P. falciparum luciferase growth in erythrocytes, 48 h; further: potency means the concentration at half of the fitted maximal effect; on the % scale 0 is the no-effect control and ±100 the full control effect
#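 Cell-based growth assay: transgenic P. falciparum expressing firefly luciferase, cultured in red cells within RPMI 1640 containing 0.5% w/v Albumax, 24 mM bicarbonate and gentamycin. A drop in luciferase activity indicates inhibition.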
# Cycloheximide cs: Cycloheximide Counterscreen for Small Molecule Inhibitors of Shiga Toxin; cell reporter, cycloheximide protein synthesis inhibition counterscreen; max response, %; 12% of 300,000 active; in the data active means max response mostly above about 13%, no sharp cut-off; inactive means mostly below about 14%; further: read at 38.3 µM for the half of the compounds with a filed dose; 0% is about no effect
# SARS PLP yeast: qHTS of Yeast-based Assay for SARS-CoV PLP; S. cerevisiae expressing SARS-CoV PLpro, growth rescue; Potency, µM (titrated, usually from 32.9 µM), for inactives: at the top dose activity, positive = growth rescue, hits mostly activators; 0.19% of 330,000 active; AID 485353, 2010; calls by dose curve; further: potency means the concentration at half of the fitted maximal effect; 0% is about no effect; nearly all actives have a fitted effect of over 55% in size
# NS1 function inh: qHTS Assay for Inhibitors of Influenza NS1 Protein Function | Potency, µM (series often up to 46.1 µM), inactives show at the top dose activity, positive = more growth | 0.4% of 270,000 active; calls by dose curve; further: potency means the concentration at half of the fitted maximal effect; actives are rising curves; nearly all actives have a fitted effect of over 50% in size
#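 OD600 was taken as the measure of yeast growth restored by compound in an NS1-expressing S. cerevisiae strain. Cells had been washed out of glucose medium and diluted 1:100 into galactose -URA medium, pH 6.0.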
# Pf growth 96h: Primary qHTS for delayed death inhibitors of the malarial parasite plastid, 96 hour incubation; P. falciparum luciferase reporter growth, 96 h; Potency, µM (titrated, usually from 28.7 µM), for the others: at the top dose activity change, negative = inhibition, hits mostly inhibitors; 6.9% of 320,000 active; AID 504834, 2011; further: potency means the concentration at half of the fitted maximal effect; on the % scale 0 is the no-effect control and ±100 the full control effect
#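 Cell-based qHTS: luciferase-tagged P. falciparum in erythrocytes (2% hematocrit, 0.05% parasitemia final) incubated with compounds for 96 hours, 37 C, 5% CO2; luciferase detection reagent then added and luminescence measured.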
# Shiga toxin inh: A qHTS for Small Molecule Inhibitors of Shiga Toxin; Vero cells, Shiga toxin protein synthesis inhibition reporter; inhibition, % at 38.7 µM; 9.2% of 290,000 active; AID 2315, 2010; in the data active means inhibition mostly above about 28%, no sharp cut-off; inactive means mostly below about 43%; further: 0% is about no effect
# Numbers without * were called inactive; u = inconclusive; x = no result shown; + = active, no number. An excerpt weighted towards active compounds, which were near 21% of everything screened. Unless noted, the call rests on the fitted dose curve; in most records, active means well fitted inhibition curve with a large enough effect; inconclusive means small, poorly fitted or top-dose-only effect, or another doubt; inactive means no such curve, though single readings can be large or run the other way.
SMILES,Pf growth 48h,Cycloheximide cs,SARS PLP yeast,NS1 function inh,Pf growth 96h,Shiga toxin inh
Clc1ccc(CNc2nnnn2-c2ccccc2)c(Cl)c1,x,0,-1%,-9%,10%,-9
O=C(COc1ccc2ccc(=O)oc2c1)NCc1ccccn1,3%,-2,2%,5%,-3%,-11
O=S(=O)(NCc1cc(-c2ccc(Cl)cc2)no1)c1ccccc1,5%,2,-8%,-1%,-7%,-7
O=C(NCc1ccco1)c1cc2sccc2n1Cc1ccccc1,12µM*,56*,-77%,-72%,2.1µM*,36*
CN(CC(=O)Nc1ccccc1Cl)C(=O)COC(=O)CCN1C(=O)C2CC=CCC2C1=O (stereo not given),39%,x,1%,x,32%,x
CCC(C)NC(=O)C(Sc1ccccc1)c1ccccc1 (stereo not given),u,-1,-1%,-2%,u,-14
O=C(CCNS(=O)(=O)c1ccc(Cl)cc1)N1CCCCCC1,8%,-3,-4%,9%,12µM*,-11
N#C/C(C(=O)NCc1ccco1)=C1/SC=C(c2ccccc2)N1c1ccccc1,0%,-4,7%,12%,5.2µM*,11
O=C1CC(=O)N(c2ccc(Cl)cc2)C(=O)N1,-2%,-2,-6%,27%,61%,x
Cc1cc(C)cc(N(CC(=O)NCc2ccc3c(c2)OCO3)C(=O)CCC(=O)Nc2ccccn2)c1,1.3µM*,-3,-3%,1%,u,14
COc1cc(/C=N\NC(=O)c2ccc(C)nc2)ccc1OC(=O)c1cccc(F)c1,48%,-3,-2%,8%,7%,-2
Cc1ccc(NC(=O)C2CC(=O)N(Cc3ccccc3)C2)cc1S(=O)(=O)N1CCCCCC1 (stereo not given),u,-2,19%,-5%,12µM*,-8
CCOC(=O)c1c(C)[nH]c(-c2csc(N)n2)c1C,2.9µM*,12,1%,x,u,30
Cc1csc2nc(NC(=O)c3ccccc3)sc(=O)c12,62%,12*,-2%,-16%,43%,26
O=c1cc(CO)occ1OCc1ccccc1,37%,9,8%,-4%,x,11
O=C(CN1C2=NCCCN2c2ccccc21)c1ccc([N+](=O)[O-])cc1,1.9µM*,-1,3%,-10%,u,-3
NS(=O)(=O)c1ccc(-c2ccc(/C=C3\C(=O)Nc4ccccc43)o2)cc1,38%,-3,-3%,10%,-7%,1
O=C(O)CCC(=O)N1CCc2cc(S(=O)(=O)N3CC=C(c4ccccc4)CC3)ccc21,x,0,-1%,u,-20%,-3
COc1cccc(NC(=O)CN(C)C(=O)c2ccc(-c3cccc(C(F)(F)F)c3)o2)c1,0.33µM*,x,3%,x,0.26µM*,x
C=CCC1(N(C(C)=O)c2ccccc2)CCCCC1,4%,-4,1%,-7%,u,36
O=c1[nH]c(C2CCN(S(=O)(=O)c3ccccc3F)CC2)nc2c1nnn2Cc1ccc(OC(F)(F)F)cc1,u,-5,10%,11%,u,11
CCOC(=O)[C@H]1[C@H]2COc3ccc(Cl)cc3[C@H]2N2C(=O)CNC(=O)[C@@]12C,x,x,1%,x,x,x
NNc1nc2sc3c(c2c(=O)n1C1CCCCC1)CCN(Cc1ccccc1)C3,u,-2,-1%,3%,1.2µM*,9
CC[n+]1c(/C=C/c2ccc(OC(C)=O)c(OC)c2)ccc2ccccc21,u,40*,-1%,4%,u,61*
O=C(Nc1ccc2c(c1)C(=O)NC2=O)c1ccc2ncsc2c1,155%,22*,0%,7%,192%,92*
SMILES,Pf growth 48h,Cycloheximide cs,SARS PLP yeast,NS1 function inh,Pf growth 96h,Shiga toxin inh
CC(=O)Nc1ccc(Nc2cc(C)nc3c(-c4ccc(Cl)cc4)cnn23)cc1,89%,52*,-53%,-5%,167%,36*
C/C(=N\NC(=O)C1CCCC1)c1ccc(Cl)c(Cl)c1,1%,2,2%,10%,251%,41
Cc1ccc(C(=O)c2ccccc2C(=O)OCC(=O)N2CC(C)CC(C)C2)cc1 (stereo not given),7.4µM*,x,-8%,x,7.4µM*,x
Cc1cc(C)n(-c2nc(NCC3CCCO3)c3c4c(sc3n2)COC(C)(C)C4)n1 (stereo not given),x,28*,22%,-87%,2.3µM*,46
O=[N+]([O-])c1ccc2c(OCc3nnc(-c4ccccc4Br)o3)ncnc2c1,u,-2,0%,-6%,9.3µM*,-2
COc1ccccc1C(=O)NC(=O)COC(=O)Cc1ccccc1[N+](=O)[O-],2%,x,-3%,x,15%,x
Cn1c(N=Nc2ccccc2)nc2ccccc21,0.74µM*,40,-60%,-47%,0.26µM*,14
NNC(=O)CN1C(c2ccc(Cl)cc2)=Nc2ccc(Br)cc2C1c1ccccc1 (stereo not given),8.3µM*,-3,-5%,18%,34%,-16
O=C(COc1ccc2ccccc2c1)Nc1nc2ccccc2[nH]1,24%,-2,3%,-20%,x,29
CCN(C(=O)[C@@H]1CCCN1C(=O)c1cccs1)c1nc2cc(Cl)ccc2s1,11%,18*,-1%,16%,1%,9
COCCCNC(=O)c1cc(-c2cccnc2)nc2ccc(S(=O)(=O)N3CCCCCC3)cc12,21%,-8,2%,11%,-25%,10
O=C(/C(C=Nc1ccc(Br)cc1)=C(/O)c1ccco1)C(F)(F)F,228%,42*,5%,-35%,2.9µM*,+
COC(=O)[C@@]12CCCN1[C@H](c1ccc(-c3ccc(C(C)=O)cc3)c(OC)c1)[C@H]1C(=O)N(C)C(=O)[C@H]12,13µM*,x,-7%,x,u,x
CC(C)c1ccc(NC(=S)NN(c2ccccc2)c2ccccc2)cc1,u,5,-12%,1%,u,13
COc1cccc(NC(=O)NC2CCCCCCC2)c1,51%,50*,-10%,-58%,-90%,155*
COc1ccc2c(CC(=O)Nc3ccccc3OC)coc2c1,18%,16,0%,-7%,69%,54
COc1ccc(C(CNC(=O)c2ccc(Cl)c(NC(=O)c3cccs3)c2)N2CCCC2)cc1 (stereo not given),10µM*,x,1%,x,8.3µM*,x
CC(C)(C)c1ccc(CN(Cc2ccco2)Cc2nnnn2C2CCCC2)cc1,9.3µM*,1,-2%,17%,5.2µM*,68
COc1cc(N)c(C(=O)c2nccc3cc(OC)c(OC)cc23)cc1OC,0%,-2,14%,-2%,5.2µM*,-9
CC(C)CCn1c(SCc2ccc(Cl)cc2)nc2c1c(=O)[nH]c(=O)n2C,u,-3,12%,-27%,36%,-13
COc1cccc(Oc2nnnn2-c2ccccc2)c1,140%,33*,1%,-34%,u,146
CCOc1ccc(NC(=O)CSc2ncc(-c3ccc(F)cc3)n2Cc2ccco2)cc1,u,11,-2%,-2%,u,8
NC1=NC2(CCCC2)N=C(Nc2ccccc2)N1,u,-4,0%,4%,1.5µM*,-9
